Laboratory results taken from PubChem BioAssay (Tox21).
Where “and” joins values, the source holds several entries; their conditions need not be identical. Equal values may be shown once. Inconclusive results are not listed. Where a structure was tested more than once in an assay, its records may differ in their call. Calls of active or inactive are those of the source. Unless noted, the call rests on the fitted dose curve; in most records, active means well fitted curve in the direction sought with a large enough effect in the repeat runs; inconclusive means weak or mixed curves; inactive means no such curve, though single readings can be large; an effect the other way counts as inactive or inconclusive.

Assays:
[1] = qHTS assay to identify small molecule agonists of the hypoxia (HIF-1) signaling pathway - cell viability counter screen (AID 1224844; calls by dose curve; further: nearly all actives have a fitted effect of over 50% in size; further: potency means the concentration at half of the fitted maximal effect)
Method in brief: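 ME-180 HRE-bla cells, 2,000/well, 0.5% dialyzed FBS; 5 hr settle, 17 hr compound at 37C/5% CO2; CCF4-AM reporter read first, then CellTiter-Glo luminescence after 30 min RT.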

[2] = qHTS assay to identify small molecule agonists of H2AX (AID 1224845; active means well fitted activation curve with a large enough effect in the signal ratio in the repeat runs, not every such curve was filed as active; the % refers to the signal ratio)
Method in brief: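 Wild-type CHO-K1 cells plated overnight, then exposed 3 hr at 37C to compounds at 15 concentrations (0.76% DMSO). Lysed, then HTRF anti-pH2AX(S139)-cryptate/anti-H2AX-d2 detection after 24 hr at room temperature; emissions 665 and 620 nm.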

[3] = qHTS assay to identify small molecule agonists of H2AX - cell viability counter screen (AID 1224847; calls by dose curve; further: nearly all actives have a fitted effect of over 30% in size; further: potency means the concentration at half of the fitted maximal effect)
Method in brief: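 We seed wild-type CHO-K1 cells overnight, treat them for 3 hr at 37C with compounds in 15-concentration series, and quantify remaining viability by CellTiter-Glo luminescence.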

[4] = qHTS RealTime-Glo MT Cell Viability Assay in HepG2 cells - 24 hour (AID 1224867); further: nearly all actives have a fitted effect of over 50% in size; further: potency means the concentration at half of the fitted maximal effect
Method in brief: (§1)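 Viability was tracked continuously by NanoLuc luminescence from prosubstrate reduced by living HepG2 cells, at successive time points over 40 h of compound exposure. Cells with reagent were preincubated 5 h at 37 °C before compound addition.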

[5] = A CellTox Green Cytotoxicity Assay to monitor cytotoxicity in HEK293 cells - 0 hour (AID 1224869); further: nearly all actives have a fitted effect of over 50% in size
Method in brief: (§2)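 Nonlytic real-time cytotoxicity: HEK293 + CellTox Green reagent plated, 5 h preincubation, pintool compound addition (23 nL in DMSO), 37 C for 40 h, fluorescence measured at successive time points.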

[6] = qHTS RealTime-Glo MT Cell Viability Assay in HepG2 cells - 40 hour (AID 1224870); further: nearly all actives have a fitted effect of over 50% in size; further: potency means the concentration at half of the fitted maximal effect
Method in brief: (§3)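 HepG2 cells mixed with RealTime-Glo MT reagents (NanoLuc plus cell-permeant prosubstrate) were seeded at 600 cells/well, incubated 5 h at 37 C/5% CO2, then pinned with compounds in DMSO; nonlytic luminescence tracked viability during 40 h treatment.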

[7] = A CellTox Green Cytotoxicity Assay to monitor cytotoxicity in HEK293 cells - 40 hour (AID 1224871); further: nearly all actives have a fitted effect of over 45% in size; further: potency means the concentration at half of the fitted maximal effect
Method in brief: as §2

[8] = qHTS RealTime-Glo MT Cell Viability Assay in HEK293 cells - 16 hour (AID 1224872); further: nearly all actives have a fitted effect of over 50% in size; further: potency means the concentration at half of the fitted maximal effect
Method in brief: (§4)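 Viability tracked continuously by luminescence as live cells reduce a prosubstrate for NanoLuc; HEK293 cells preincubated 5 h, compound-treated at 37 C, and read at 0, 8, 16, 24, 32 and 40 h.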

[9] = qHTS RealTime-Glo MT Cell Viability Assay in HepG2 cells - 8 hour (AID 1224873); further: nearly all actives have a fitted effect of over 55% in size; further: potency means the concentration at half of the fitted maximal effect
Method in brief: as §3

[10] = qHTS RealTime-Glo MT Cell Viability Assay in HEK293 cells - 40 hour (AID 1224874); settings: RealTime-Glo luminescence; max response: stronger effect = lower value; further: nearly all actives have a fitted effect of over 50% in size; further: potency means the concentration at half of the fitted maximal effect
Method in brief: (§5)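 Cells were seeded together with NanoLuc luciferase and a prosubstrate that viable cells reduce to a luciferase substrate. After a 5 h incubation at 37 C/5% CO2, compounds were added and luminescence was measured repeatedly during 40 h of treatment.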

[11] = A CellTox Green Cytotoxicity Assay to monitor cytotoxicity in HEK293 cells - 24 hour (AID 1224875); further: nearly all actives have a fitted effect of over 45% in size
Method in brief: as §2

[12] = A CellTox Green Cytotoxicity Assay to monitor cytotoxicity in HepG2 cells - 16 hour (AID 1224876); further: nearly all actives have a fitted effect of over 45% in size; further: potency means the concentration at half of the fitted maximal effect
Method in brief: (§6)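 Read-out is fluorescence of a cyanine dye excluded from live cells that stains DNA of dead HepG2 cells, with signal proportional to cytotoxicity. Plates were read at 0, 8, 16, 24, 32 and 40 h after compound addition.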

[13] = qHTS RealTime-Glo MT Cell Viability Assay in HepG2 cells - 32 hour (AID 1224877); further: nearly all actives have a fitted effect of over 55% in size; further: potency means the concentration at half of the fitted maximal effect
Method in brief: as §1

[14] = A CellTox Green Cytotoxicity Assay to monitor cytotoxicity in HepG2 cells - 24 hour (AID 1224878); further: nearly all actives have a fitted effect of over 45% in size
Method in brief: as §6

[15] = A CellTox Green Cytotoxicity Assay to monitor cytotoxicity in HepG2 cells - 40 hour (AID 1224879); further: nearly all actives have a fitted effect of over 40% in size; further: potency means the concentration at half of the fitted maximal effect
Method in brief: as §6

[16] = qHTS RealTime-Glo MT Cell Viability Assay in HEK293 cells - 32 hour (AID 1224868)
Method in brief: as §4

[17] = qHTS RealTime-Glo MT Cell Viability Assay in HEK293 cells - 0 hour (AID 1224880)
Method in brief: as §5

[18] = qHTS assay to identify small molecule agonists of the hypoxia (HIF-1) signaling pathway (AID 1224846; active means well fitted activation curve with a large enough effect in the signal ratio in the repeat runs, not every such curve was filed as active; the % refers to the signal ratio)
Method in brief: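 Cell line: CellSensor HRE-bla ME-180; 2,000 cells/well; 0.5% dialyzed FBS; 5 h preincubation; DMSO compound pin transfer; 17 h, 37C, 5% CO2; CCF4-AM added; bla FRET signal scored for activation.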

[19] = qHTS assay to identify small molecule antagonists of the estrogen related receptor (ERR) signaling pathway from Tox21 library (AID 1224848); further: nearly all actives have a fitted effect of over 50% in size; further: potency means the concentration at half of the fitted maximal effect
Method in brief: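 Cells: ERR line, 2,000/well; 6 h preincubation 37 C/5% CO2. Cpd in DMSO via pin tool; 18 h, 37 C. ONE-Glo, 30 min RT, luminescence.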

[20] = qHTS assay to identify small molecule agonists of the estrogen related receptor (ERR) signaling pathway from Tox21 library (AID 1224849; calls by dose curve; further: nearly all actives have a fitted effect of over 15% in size); settings: ERR reporter cell line, ONE-Glo luciferase, 18 h; at 92.4 µM (top of the series)
Method in brief: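 ERR cells, 6 h pre-incubation 37 C/5% CO2; cpd in DMSO pinned; 18 h 37 C; ONE-Glo added, 30 min RT; luminescence read. Agonist mode, qHTS.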
On the % scale 0 is the no-effect control and ±100 the full control effect.

CC(=O)Oc1ccc(C(c2ccc(OC(C)=O)cc2)c2ccccn2)cc1
active: Potency [1] 109 nM and 756 nM
inactive: Potency [2] | Potency [3] | Potency [4] | Potency [5] | Potency [6] | Potency [7] | Potency [8] | Potency [9] | max response [10] -20.4% | Potency [11] | Potency [12] | Potency [13] | Potency [14] | Potency [15]

c1ccc2c(c1)[nH]c1ccccc12
inactive: Potency [1] | Potency [2] | Potency [3] | Potency [4] | Potency [16] | Potency [5] | Potency [6] | Potency [7] | Potency [8] | Potency [9] | max response [10] -8.89% | Potency [11] | Potency [12] | Potency [13] | Potency [14] | Potency [17]

Cc1cccc(Nc2ccccc2C(=O)O)c1C
inactive: Potency [1] | Potency [2] | Potency [3] | Potency [4] | Potency [16] | Potency [5] | Potency [6] | Potency [7] | Potency [8] | max response [10] -11.8% and 1.92% | Potency [11] | Potency [12] | Potency [13] | Potency [14] | Potency [15] | Potency [17]

CCCN1C=CN(C)C1
inactive: Potency [1] | Potency [2] | Potency [3] | Potency [4] | Potency [16] | Potency [5] | Potency [6] | Potency [7] | Potency [8] | Potency [9] | max response [10] -1.14% and -1.07% | Potency [11] | Potency [12] | Potency [13] | Potency [14] | Potency [15] | Potency [17]

CC(=O)Nc1ccc2c(c1)Cc1cc(NC(C)=O)ccc1-2
inactive: Potency [1] | Potency [2] | Potency [3] | Potency [4] | Potency [16] | Potency [5] | Potency [6] | Potency [7] | Potency [8] | max response [10] 1.79% and 3.64% | Potency [11] | Potency [12] | Potency [13] | Potency [14] | Potency [15]

Cc1ccc(C)c(O)c1
inactive: Potency [1] | Potency [2] | Potency [3] | Potency [4] | Potency [5] | Potency [6] | Potency [7] | Potency [8] | max response [10] 1.95% and 4.96% | Potency [11] | Potency [12] | Potency [13] | Potency [14] | Potency [15]

NC[C@H](O)c1ccc(O)c(O)c1
inactive: Potency [1] | Potency [3] | Potency [4] | Potency [16] | Potency [5] | Potency [6] | Potency [7] | Potency [8] | max response [10] -0.0212% and 2.99% | Potency [11] | Potency [12] | Potency [13] | Potency [14] | Potency [15]

CCCCCCCC/C=C\CCCCCCCC(=O)O
inactive: Potency [1] | Potency [2] | Potency [3] | Potency [4] | Potency [5] | Potency [6] | Potency [7] | Potency [8] | max response [10] 12.6% and 4.42% | Potency [11] | Potency [12] | Potency [13] | Potency [14] | Potency [15]

Nc1ccc(O)c(N)c1
inactive: Potency [1] | outcome [18] | Potency [19] | activity change, positive = activation [20] -9.18% and -12% | Potency [4] | Potency [5] | Potency [6] | Potency [7] | Potency [8] | Potency [9] | max response [10] -10.8% and -11.4% | Potency [11] | Potency [12] | Potency [13] | Potency [14] | Potency [15]
active: Potency [3] 56.3 µM and 50.5 µM

C1CN(SSN2CCOCC2)CCO1
54.4 µM (active) and inactive: Potency [7]
active: Potency [1] 54.4 µM | Potency [19] 60.5 µM and 61.1 µM
inactive: outcome [18] | Potency [3] | activity change, positive = activation [20] -55.6% and -54.1% | Potency [4] | Potency [16] | Potency [5] | Potency [6] | Potency [8] | max response [10] -14.4% | Potency [12] | Potency [13] | Potency [15] | Potency [17]

Cc1ccc(C(C)(C)C)cc1
inactive: Potency [1] | Potency [2] | Potency [3] | Potency [4] | Potency [16] | Potency [5] | Potency [6] | Potency [7] | Potency [8] | Potency [9] | max response [10] 0.538% | Potency [11] | Potency [12] | Potency [13] | Potency [15]

Cc1ccc(/C(=C\CN2CCCC2)c2ccccn2)cc1
inactive: Potency [1] | Potency [2] | Potency [3] | Potency [4] | Potency [5] | Potency [6] | Potency [7] | Potency [8] | max response [10] -3.85% | Potency [11] | Potency [12] | Potency [13] | Potency [14] | Potency [15] | Potency [17]

O=C(CCCN1CCC(O)(c2ccc(Cl)cc2)CC1)c1ccc(F)cc1
inactive: Potency [1] | Potency [2] | Potency [3] | Potency [5] | Potency [17]
43.6 µM (active) and inactive: Potency [12]
54.9 µM (active) and inactive: Potency [6]
49 µM (active) and inactive: Potency [4] | Potency [7] | Potency [9] | Potency [13]
active: Potency [8] 13.8 µM and 5.35 µM | Potency [10] 21.9 µM and 8.49 µM | Potency [15] 24.5 µM and 26.8 µM
